Test results taken from ChEMBL document CHEMBL3988442, “University of Dundee, Small-Polar-MMV Screening Library” (2021).
Screen size: about 48,000 compounds; about 13,000 (27%) showed an effect of 50% or more. This is one part of the list.

system: Wolbachia pipientis; experiment: Anti-Wolbachia Cell-Based Screen; type: functional; design: scale not given: in the data most compounds retested in dose-response had high values; conditions: 5 µM

Row | Compound | Percent Effect [%]
1 | COCCN(Cc1ccccn1)C(=O)C1CCCCCN1C (stereo not drawn) | -8.345
2 | Cc1cccc2c1nc1n2[C@@H](CNC(=O)NC(C)C)COC1 | -19.06
3 | O=C(NCC1(O)COCCN(Cc2cccc(O)c2)C1)c1cnccn1 (stereo not drawn) | 119.9
4 | Cc1ccsc1C(=O)N1CCC2(CC1)C(=O)N(C)CCN2CC1CC1.O=C(O)C(F)(F)F | 98.73
5 | Cc1ccc(C(=O)N2CCN(CCc3cccs3)CC2)c(=O)[nH]1 | 4.078
6 | CCOC(=O)N1CCC(N2Cc3ncccc3C2=O)CC1 | -7.226
7 | O=C(c1ccoc1)N1CCO[C@]2(CCC[C@@H]2COCc2ccncc2)C1 | -6.569
8 | CCCN1CCC2(CC1)CN(C(=O)c1cccnc1)c1ccc(F)cc12.O=C(O)C(F)(F)F.O=C(O)C(F)(F)F | 115.7
9 | Cc1cc(NCCc2nnc(N)s2)nc(-c2cccnc2)n1 | 111.6
10 | Cc1c(C)n(Cc2ccccn2)c2nc3c(c(N)c12)CCCC3 | 5.52
11 | O=S(=O)(c1cccs1)N1CCC(c2nc(-c3cccs3)no2)CC1 | 1.77
12 | O=C(CC1CC1)N1C[C@@H]2CCN(c3cccnc3)C[C@@H]2C1.O=C(O)C(F)(F)F | 87.47
13 | Cc1nn2c(-c3cnn(C)c3)nnc2s1 | 91.48
14 | CCN1CCCCC1C(=O)N1CCC(OCCOC)CC1 (stereo not drawn) | 73.16
15 | CCc1nc(CCNC(=O)NC2CCN(C(C)C)C2)sc1C (stereo not drawn) | -28.06
16 | O[C@@H]1C[C@@H](c2nc(-c3cccnc3)no2)N(C2CCOCC2)C1 | 9.041
17 | O=C(c1ccco1)N1CCc2onc(CN3CCCC3)c2C1 | -15.89
18 | Cc1cc(C(=O)N2CC[C@H]3[C@H]2CCN3S(C)(=O)=O)c(C)o1 | 109.3
19 | N#Cc1ccccc1N1CC2(CCCCN2CC2CC2)CC1=O.O=C(O)C(F)(F)F (stereo not drawn) | -5.23
20 | O=C(COCC(F)(F)C(F)F)N1CCC2(CCCN(CCO)C2=O)C1 (stereo not drawn) | -15.14
21 | CN(C)C(=O)N1CCN(C(=O)Nc2nc(-c3ccccc3)ns2)CC1 | -9.811
22 | CN(CCCOc1ccc(F)cc1)Cc1nc2c(cnn2C)c(=O)[nH]1 | -3.245
23 | COc1ccc(CN2CCC[C@@H]3CN(C(=O)c4ccco4)C[C@@H]32)cc1.O=C(O)C(F)(F)F | 6.144
24 | CC(C)N1CCCc2sc(C(=O)NC3CC3)nc21 | -0.2474
25 | Cc1cccc(C(C)CNC(=O)N2CCC3(C2)OCCO3)c1 (stereo not drawn) | -6.289
26 | Cc1nc2n(n1)CC(Nc1cc(C(F)(F)F)nc3ncnn13)CC2 (stereo not drawn) | 10.68
27 | O=C(CCc1ccco1)Nc1cccc(S(=O)(=O)C(F)F)c1 | 1.803

Row | Compound | Percent Effect [%]
28 | COc1cccc(C(=O)N2CCC3(CCC(=O)N(C(C)C)C3)CC2)c1C | -8.72
29 | CN1CCOC(CNCc2coc(-c3cccs3)n2)C1 (stereo not drawn) | 12.46
30 | Cc1nc2ccccc2nc1NCc1nnc2n1CCC2 | -17.33
31 | Cc1ccc(CN2CCC3(CC2)CC3CN(C)Cc2cccnc2)o1.O=C(O)C(F)(F)F.O=C(O)C(F)(F)F.O=C(O)C(F)(F)F (stereo not drawn) | 5.127
32 | Cc1nc(C)n(CC2CCCN2c2ncnc3sc(C)c(C)c23)n1 (stereo not drawn) | 109.1
33 | Cc1nc2n(n1)CCN(S(=O)(=O)c1ccc(Cl)cc1)C2 | -10.09
34 | Clc1cc(NCc2ccncc2)nc2[nH]ccc12 | 93.22
35 | CCc1nn(C)c(CC)c1CNC(=O)Nc1cccc([S+](C)[O-])c1 (stereo not drawn) | 3.217
36 | O=S1(=O)C[C@@H]2[C@H](C1)N(Cc1ncc[nH]1)CCN2CCCc1ccccc1 | 97.44
37 | CCCn1c(C)c(CC(=O)N(C)CCOC)c2c1CC(C)(C)CC2=O | -2.271
38 | CCOCC1CN(S(=O)(=O)C2CC2)Cc2cnn(C)c21 (stereo not drawn) | -2.389
39 | CC(C)[C@H]1CN(c2ccnc(N)n2)C[C@@H]1NC(=O)C1(C#N)CCOCC1 | 89.33
40 | Cc1cc(CN2C[C@@H](C)[C@@]3(CCN(C)C3=O)C2)oc1C.O=C(O)C(F)(F)F | 2.821
41 | O=C(O)C(c1ccc2c(c1)OCO2)N1CCC(C(=O)N2CCCC2)CC1 (stereo not drawn) | 0.296
42 | CCN1CC2(CCC1=O)CCN(Cc1nncn1C(C)C)CC2 | 3.317
43 | CC1CCC(NS(=O)(=O)CC(=O)Nc2ccc(N3CCCC3)cn2)CC1 (stereo not drawn) | -1.172
44 | O=C1CC(NS(=O)(=O)c2cccc(F)c2)CN1 (stereo not drawn) | 126.5
45 | Cc1cc(CC(C)NC(=O)Cc2cc(F)ccc2C)[nH]n1 (stereo not drawn) | -12.96
46 | OCC(CO)N1CCC(c2nnc(Cn3ccnc3)n2C2CC2)CC1 | 11.43
47 | Cc1cc2nc(-c3cn(C4CCNCC4)nn3)[nH]c2cc1C | -3.563
48 | COc1ccc(NC(=O)N2CCCC2c2ccncc2)cn1 (stereo not drawn) | -8.379
49 | O=C(Cn1cc(I)cn1)N1CCOCC1 | 0.7374
50 | CCN(CC)c1ncccc1CNCc1ccc(-c2ccn[nH]2)s1 | 103.4
51 | OC[C@@H](O)CN(CCC(F)(F)F)c1ncccn1 | -5.207
52 | CCOC(=O)N1CCC(OC)c2ccccc2N(C)C(=O)C1 (stereo not drawn) | 82.02
53 | O=C(c1ccn[nH]1)N1CCCC(n2cncn2)C1 (stereo not drawn) | 8.656
